Results filed as inconclusive are left out. Activity calls are given as the source filed them. Unless noted, the call rests on the fitted dose curve; in most records, active means well fitted curve in the direction sought with a large enough effect; inconclusive means small, poorly fitted or top-dose-only effect, or another doubt; inactive means no such curve, though single readings can be large; an effect the other way counts as inactive or inconclusive.
Key:
[1] = Cell Viability - BJ (AID 421; calls by dose curve;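 further: potency means the concentration at half of the fitted maximal effect; cells exposed to compound for 40 hours at 37 °C before readout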); conditions: BJ fibroblast viability, qHTS
Procedure, shortened: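 Luminescent ATP signal (CellTiter-Glo, 20 min at room temperature) served as the read-out of viable BJ cells after 40 hours of compound treatment. Responses were scaled between DMSO and 100 uM tamoxifen, and AC50 values were obtained by Hill modeling.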

[2] = Cell Viability - Jurkat (AID 426;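 active means dose-dependent loss of cell ATP signal giving a full or clear fitted curve, ranked by lower potency value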;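 further: potency means the concentration at half of the fitted maximal effect; cells exposed to compound for 40 hours at 37 °C before ATP read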); conditions: qHTS
Procedure, shortened: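 Luminescent ATP read-out (CellTiter-Glo, 20 min at room temperature) after 40 hr compound exposure at 37 °C of Jurkat E6-1 cells, 5000/well. Decreased ATP taken as cytotoxicity; AC50 from standard Hill equation.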

[3] = Cell Viability - Hek293 (AID 427;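 active means compounds whose dose-response curve shows a full or clear partial loss of cell viability, called from curve shape rather than a numeric limit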;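 further: potency means the concentration at half of the fitted maximal effect; cells exposed to compound for 40 hours at 37 °C before reading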); conditions: qHTS
Procedure, shortened: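 Luminescent ATP read-out (CellTiter-Glo, 20 min RT) after 40 hr compound exposure at 37 °C in complete medium. Signal normalized to DMSO (basal) and 100 uM tamoxifen (100% inhibition); concentration-response fitted with the standard Hill equation to give AC50.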

[4] = Cell Viability - HepG2 (AID 433; calls by dose curve;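 further: potency means the concentration at half of the fitted maximal effect; potency for ATP loss meaning cytotoxicity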); conditions: qHTS
Procedure, shortened: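 Read-out is luciferase-based quantitation of cellular ATP as a measure of viable HepG2 cells after 40 h treatment at 37 °C. Signal decrease is scaled between DMSO-only and 100 uM tamoxifen controls, with AC50 fitted by the Hill equation.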

[5] = Cell Viability - MRC5 (AID 434; calls by dose curve;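 further: potency means the concentration at half of the fitted maximal effect; cells exposed to compound for 40 hours at 37 °C; potency reflects cytotoxicity seen as loss of intracellular ATP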); conditions: MRC5 lung fibroblast viability, qHTS
Procedure, shortened: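 ATP luminescence read-out (CellTiter-Glo, 20 min RT) after 40 hr, 37 °C compound exposure of 1500 MRC5 cells/well. Data normalized to DMSO (basal) and 100 uM tamoxifen (100% inhibition); AC50 from standard Hill equation.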

[6] = Cell Viability - SK-N-SH (AID 435; calls by dose curve; further: potency means the concentration at half of the fitted maximal effect); conditions: SK-N-SH neuroblastoma cell viability qHTS
Procedure, shortened: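 Luminescent ATP signal served as the viability read-out after 40 hours of compound treatment of human neuroblastoma SK-N-SH cells. Concentration-response data, scaled between DMSO and 100 uM tamoxifen, gave AC50 values by standard Hill modeling.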

[7] = Cell Viability - N2a (AID 540); conditions: N2a mouse neuroblastoma cell viability; activity change, negative = cytotoxicity: at 92.2 µM (top of the series);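 further: plate controls were DMSO alone for no effect and tamoxifen control for full effect; nearly all actives have a fitted effect of over 45% in size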
Procedure, shortened: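 N2a mouse neuroblastoma, 1500 cells/well, 5 hr settle; compound 40 hr, 37 °C; CellTiter-Glo 20 min RT; luminescence; Hill-fit AC50.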

[8] = Cell Viability - NIH 3T3 (AID 541); conditions: NIH 3T3 cell viability, qHTS; activity change, negative = cytotoxicity: at 92.2 µM (top of the series);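 further: plate controls were DMSO alone for no effect and tamoxifen positive control for full effect; nearly all actives have a fitted effect of over 25% in size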
Procedure, shortened: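 qHTS format; 40 hr compound exposure, 37 °C; CellTiter-Glo luminescence (cellular ATP) read-out after 20 min at RT. Decrease in ATP = cytotoxicity; AC50 from standard Hill fit.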

[9] = Cell Viability - HUV-EC-C (AID 542); conditions: HUV-EC-C endothelial cell viability, qHTS; series mostly up to 92.2 µM; further: on the % scale 0 is the no-effect control and ±100 the full control effect; nearly all actives have a fitted effect of over 35% in size
Procedure, shortened: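 Luminescent ATP read-out (CellTiter-Glo, 20 min room temperature) after 40 hr compound treatment of HUV-EC-C cells at 37 °C. Concentration-response data fitted with the standard Hill equation to give AC50; tamoxifen and doxorubicin served as positive controls.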

[10] = Cell Viability - H-4-II-E (AID 543); conditions: H-4-II-E rat hepatoma viability; series mostly up to 92.2 µM; further: on the % scale 0 is the no-effect control and ±100 the full control effect; nearly all actives have a fitted effect of over 35% in size
Procedure, shortened: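 qHTS, rat hepatoma H-4-II-E, 1500 cells/well; 40 hr compound exposure, 37 °C; CellTiter-Glo ATP luminescence after 20 min RT; AC50 by standard Hill fit.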

[11] = Cell Viability - SH-SY5Y (AID 544); conditions: SH-SY5Y neuroblastoma cell viability; viability change, negative = cytotoxic: at 92.2 µM (top of the series); further: nearly all actives have a fitted effect of over 55% in size
Procedure, shortened: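 SH-SY5Y, 1500 cells/well, 5 hr pre-incubation 37 °C; cpd 40 hr 37 °C; CellTiter-Glo 20 min RT; luminescence (ATP) read. qHTS concentration-response, Hill fit → AC50. Tamoxifen, doxorubicin as positive controls.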

[12] = Cell Viability - Renal Proximal Tubule (AID 545); conditions: renal proximal tubule cells viability, primary cells of rat origin; series mostly up to 91.7 µM; further: nearly all actives have a fitted effect of over 40% in size
Procedure, shortened: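 Luminescent ATP signal (CellTiter-Glo) served as the viability read-out after 40 hr compound exposure of freshly isolated rat proximal tubule cells at 37 °C. Concentration-dependent ATP loss was fitted with the Hill equation to give AC50.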

[13] = Cell Viability - Mesenchymal (AID 546); conditions: mesenchymal cells viability, qHTS; series mostly up to 91.7 µM;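 further: cells exposed to compound for 40 hours before reading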
Procedure, shortened: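 Human renal mesenchymal cells (glomerulus-derived), 1000 cells/well, 5 hr 37 °C pre-incubation; compound 40 hr, 37 °C; CellTiter-Glo, 20 min RT; luminescence; AC50 via Hill equation.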

[14] = Cellular Toxicity (caspase-3) HepG2 (AID 654); conditions: HepG2 caspase-3 activation, luminescence; series mostly up to 92.2 µM;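 further: cells exposed to compound for 16 hours before reading; 0% = DMSO alone and 100% = caspase signal from 100 µM tamoxifen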
Procedure, shortened: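 Luminescent Caspase-Glo 3/7 readout after 16 hr compound exposure of human hepatocellular carcinoma HepG2 cells at 37 °C; qHTS concentration-response, normalized DMSO = 0%, 100 uM tamoxifen = 100%; AC50 by standard Hill equation.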

[15] = Cellular Toxicity (caspase-3) HUV-EC-C (AID 656); conditions: HUV-EC-C cells, caspase-3 activation (apoptosis), vehicle = 0, 100 µM tamoxifen = 100%; series mostly up to 92.2 µM
Procedure, shortened: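 qHTS; HUV-EC-C, 1000 cells/well; 5 hr settle, 16 hr cmpd, 37°C; Caspase-Glo 3/7, 20 min RT; luminescence. Norm: DMSO = 0%, tamoxifen 100 uM = 100%. Hill-fit AC50.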

[16] = Cellular Toxicity (caspase-3) SHSY5Y (AID 657); conditions: SH-SY5Y caspase-3 activation, DMSO zero, 10 µM staurosporine = 100%; series mostly up to 91.7 µM;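 further: cells exposed to compound for 16 hours at 37 °C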
Procedure, shortened: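 qHTS, SH-SY5Y, 1500 cells/well, 5 h pre-incubation 37 °C; compound 16 h 37 °C; Caspase-Glo 3/7 1 h RT; luminescence. Norm.: DMSO = 0, 10 uM staurosporine = 100%. Hill fit → AC50.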

[17] = Cellular Toxicity (caspase-3) BJ (AID 658); conditions: BJ fibroblasts, luminescence, normalized: DMSO 0%, staurosporine 100%; series mostly up to 91.7 µM;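 further: cells exposed to compound for 16 hours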
Procedure, shortened: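 qHTS, BJ fibroblasts, 1000 cells/well; 5 hr preincubation, 16 hr compound, 37 °C; Caspase-Glo 3/7 reagent, 1 hr RT; luminescence. DMSO = 0%, 10 uM staurosporine = 100%. Hill-equation AC50.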

[18] = Cellular Toxicity (caspase-3) MRC-5 (AID 659); conditions: MRC-5 cells, luminescence, normalized: DMSO 0%, 10 µM staurosporine 100%; series mostly up to 91.7 µM
Procedure, shortened: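 MRC-5 fibroblasts, 1500/well; 16 h cpd, 37 °C; Caspase-Glo 3/7, 1 h RT; lumi read. Norm: DMSO = 0%, 10 uM staurosporine = 100%. Hill-fit AC50 from qHTS conc-response.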

[19] = target: Mitogen-activated protein kinase 10 (Mus musculus) (UniProt Q61831); assay: JNK3 AlphaScreen Assay (AID 530; active means well fitted curve in either direction with a large enough effect, not every such curve was filed as active;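 further: kinase came from lysate of stimulated human HepG2 cells; signal reports phosphorylation of biotinylated GST-cJun 1-79 at Ser73 with 10 µM ATP; on the % scale 0 is the no-effect control and ±100 the full control effect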); conditions: JNK3 lysate, c-Jun phosphorylation; series mostly up to 57.1 µM
Procedure, shortened: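 HepG2 lysate (IL-1b/TNFa pre-activated) + biotin-GST-cJun 1-79 + anti-pSer73 cJun; cpd titration, 15 min RT; ATP 10 uM start; Tris pH 7.6, MgCl2, DTT, vanadate; beads in EDTA buffer; AlphaScreen.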

[20] = Cellular Toxicity (caspase-3) Jurkat (AID 655); conditions: Jurkat caspase-3 activation, luminescence; caspase-3 activation: at 92.2 µM (top of the series), DMSO = 0%, tamoxifen = 100%;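 further: cells exposed to compound for 16 h at 37 °C before reading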
Procedure, shortened: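 5000 Jurkat cells/well; compound 16 hr, 37 °C; Caspase-Glo 3/7 added, 20 min RT; luminescence read. Norm: DMSO = 0%, tamoxifen 100 uM = 100%. AC50, Hill model.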

OC1CCCC1
inactive: Potency [1] > 92 µM | Potency [2] > 92 µM | Potency [3] > 92 µM | Potency [4] > 92 µM | Potency [5] > 92 µM | Potency [6] > 92 µM | activity change, negative = cytotoxicity [7] -9.14% | Potency [8] | Potency [9] | Potency [10] | Potency [11] | Potency [12] | Potency [13] | Potency [14] | outcome [15] | outcome [16] | outcome [17] | outcome [18]

CCC(C)(C)OC
inactive: Potency [1] > 92 µM | Potency [2] > 92 µM | Potency [3] > 92 µM | Potency [4] > 92 µM | Potency [5] > 92 µM | Potency [6] > 92 µM | outcome [19] | activity change, negative = cytotoxicity [7] -20.8% | Potency [9] | Potency [10] | Potency [11] | Potency [12] | Potency [13] | Potency [14] | caspase-3 activation [20] 1.32% | outcome [15] | outcome [16] | outcome [17] | outcome [18]

C=CCCC
inactive: Potency [1] > 92 µM | Potency [2] > 92 µM | Potency [3] > 92 µM | Potency [4] > 92 µM | Potency [5] > 92 µM | Potency [6] > 92 µM | activity change, negative = cytotoxicity [7] 1.78% | Potency [8] | Potency [9] | Potency [10] | Potency [11] | Potency [12] | Potency [13] | Potency [14] | caspase-3 activation [20] -0.379% | outcome [15] | outcome [16] | outcome [17] | outcome [18]

O=C(O)c1ccc(Cl)c(Cl)c1
inactive: Potency [1] > 92 µM | Potency [2] > 92 µM | Potency [3] > 92 µM | Potency [4] > 92 µM | Potency [5] > 92 µM | Potency [6] > 92 µM | activity change, negative = cytotoxicity [7] 1.1% | Potency [8] | Potency [9] | Potency [10] | Potency [11] | Potency [12] | Potency [13] | Potency [14] | caspase-3 activation [20] -1.55% | outcome [15] | outcome [16] | outcome [17] | outcome [18]

CC(C)=CCC/C(C)=C/C=O
inactive: Potency [1] > 92 µM | Potency [2] > 92 µM | Potency [3] > 92 µM | Potency [4] > 92 µM | Potency [5] > 92 µM | Potency [6] > 92 µM | outcome [19] | activity change, negative = cytotoxicity [7] -7.95% | Potency [9] | Potency [11] | Potency [12] | Potency [13] | Potency [14] | caspase-3 activation [20] 0.822% | outcome [16] | outcome [17]

CCc1ccccc1O
inactive: Potency [1] > 92 µM | Potency [2] > 92 µM | Potency [3] > 92 µM | Potency [4] > 92 µM | Potency [5] > 92 µM | Potency [6] > 92 µM | outcome [19] | activity change, negative = cytotoxicity [7] 2.33% | Potency [9] | Potency [10] | Potency [11] | Potency [12] | Potency [13] | Potency [14] | caspase-3 activation [20] 0.741% | outcome [17] | outcome [18]

CCN(Cc1ccccc1)c1ccccc1
inactive: Potency [1] > 92 µM | Potency [2] > 92 µM | Potency [3] > 92 µM | Potency [4] > 92 µM | Potency [5] > 92 µM | Potency [6] > 92 µM | outcome [19] | activity change, negative = cytotoxicity [7] 15.1% | Potency [9] | Potency [10] | Potency [11] | Potency [12] | Potency [13] | Potency [14] | outcome [15] | outcome [16] | outcome [17] | outcome [18]

Cc1cccc2sc(N)nc12
inactive: Potency [1] > 92 µM | Potency [2] > 92 µM | Potency [3] > 92 µM | Potency [4] > 92 µM | Potency [5] > 92 µM | Potency [6] > 92 µM | activity change, negative = cytotoxicity [7] -1.12% | Potency [8] | Potency [9] | Potency [10] | Potency [11] | Potency [12] | Potency [13] | Potency [14] | caspase-3 activation [20] -0.319% | outcome [15] | outcome [16] | outcome [17] | outcome [18]

NCCCCCCN
inactive: Potency [1] > 92 µM | Potency [2] > 92 µM | Potency [3] > 92 µM | Potency [4] > 92 µM | Potency [5] > 92 µM | Potency [6] > 92 µM | outcome [19] | activity change, negative = cytotoxicity [7] -4.05% | Potency [9] | Potency [10] | Potency [11] | Potency [12] | Potency [13] | Potency [14] | outcome [15] | outcome [16] | outcome [17] | outcome [18]

O=C(O)c1ccc(CO)o1
inactive: Potency [1] > 92 µM | Potency [2] > 92 µM | Potency [3] > 92 µM | Potency [4] > 92 µM | Potency [5] > 92 µM | Potency [6] > 92 µM | outcome [19] | activity change, negative = cytotoxicity [7] -2.4% | Potency [9] | Potency [10] | Potency [11] | Potency [12] | Potency [13] | Potency [14] | caspase-3 activation [20] 1.29% | outcome [15] | outcome [16] | outcome [17] | outcome [18]

C1CCOC1
inactive: Potency [1] > 92 µM | Potency [2] > 92 µM | Potency [3] > 92 µM | Potency [4] > 92 µM | Potency [5] > 92 µM | Potency [6] > 92 µM | activity change, negative = cytotoxicity [7] 3.61% | Potency [8] | Potency [9] | Potency [10] | Potency [11] | Potency [12] | Potency [13] | Potency [14] | caspase-3 activation [20] -0.19% | outcome [15] | outcome [16] | outcome [17] | outcome [18]

Reference: PubChem BioAssay (NCATS)
